# Screens: PubChem BioAssay, National Center for Advancing Translational Sciences (NCATS)
# Shiga inhibitor – Shiga toxin inhibition. Vero cells, Shiga toxin protein synthesis inhibition reporter. inhibition, % at 38.7 µM. actives 9.2% (n = 290,000). AID 2315; in the data active means inhibition mostly above about 28%, no sharp cut-off; inactive means mostly below about 43%; further: 0% is about no effect
# LASV entry inh – Lassa virus entry inhibition. Lassa virus pseudotype entry inhibition, cell reporter. actives 1.2% (n = 300,000). Potency, µM (doses to about 37.9 µM), without a hit: at the top dose activity change, negative = inhibition, most hits filed as inhibitors. AID 540256; calls by dose curve; tested in HEK293 cells; further: potency means the concentration at half of the fitted maximal effect; on the % scale 0 is the no-effect control and ±100 the full control effect; nearly all actives have a fitted effect of over 50% in size
# MARV entry inh – Marburg virus entry inhibition | AID 540276 | actives 1.8% (n = 300,000) | Marburg virus pseudotyped entry inhibition, cell reporter | Potency, µM (titrated, usually from 37.8 µM), without a hit: at the top dose activity change, negative = inhibition, usual class: inhibitors; calls by dose curve; tested in HEK293 cells; further: potency means the concentration at half of the fitted maximal effect; on the % scale 0 is the no-effect control and ±100 the full control effect
# CHX counter – counter-screen for Shiga toxin inhibitors: cycloheximide protein synthesis inhibition; cell reporter, cycloheximide protein synthesis inhibition counterscreen; max response, %; actives 12% (n = 300,000); AID 2314; in the data active means max response mostly above about 13%, no sharp cut-off; inactive means mostly below about 14%; further: read at 38.3 µM for the half of the compounds with a filed dose; 0% is about no effect
# The depositor's hits bear a star; u = inconclusive; x = not tested or not shown; + = active, no number; [ ] = dose if it differs, or a comment. Rows were chosen to be rich in hits. Some 12% of all compounds tested hit in one or more screens of this group.
SMILES,Shiga inhibitor,LASV entry inh,MARV entry inh,CHX counter
Cc1ccc(/C(N)=N/OC(=O)N2CCOCC2)cc1,16.3,u,14.6µM*,22.2*
O=C(Nc1ccc2c(c1)OCO2)Nc1cnccn1,58.4*,1.3%,-8.1%,26.9*
CCOC(=O)c1nnn(-c2nonc2N)c1CSc1nnc(N)s1,-4.7,7.2%[46.1 µM],1.4%[46.1 µM],-1.4
CC1=NNC(=O)/C1=C\c1cn(-c2ccccc2)nc1-c1cccs1,-14.7,u,-41.2%,-8.6
CC(C)N1CCC(=NNC(=O)c2ccccc2[N+](=O)[O-])CC1,1.7,29.7%,-3.9%,-1.2
COc1ccc(CN=C(C)c2c(C(F)(F)F)[nH]n(-c3nc4ccccc4s3)c2=O)cc1,121.8*,24.6%,-4.8%,42.1*
COc1ccc2nc(N3CCCC3)[nH]c2c1,29.1,u,0.6%,18.6*
Cc1ccc(Nc2nc(CSc3nnc(-c4ccccc4C)n3C)cs2)cc1,79.7*,u,-11.5%,45.1*
CCN1C(=O)c2ccc(C(=O)Nc3cccc(C(=O)O)c3)cc2C1=O,48.0*,-6.7%,15.5%,19.8*
Cc1ccccc1NC(=S)NC(=O)COc1ccccc1C,-13.7,21.0%[46.1 µM],-2.6%[46.1 µM],27.5*
O=c1oc2cc(OCc3ccc(C(F)(F)F)cc3)ccc2cc1-c1ccccn1,3.0,-1.2%,2.6%[46.1 µM],-1.6
Cc1cc2c(cc1C)CN(c1ccccc1)C2,66.4*,x,x,48.4*
COc1cc(OC)c(NC(=O)Cn2c(=O)cc(C(F)(F)F)c3c(C)nn(C)c32)cc1Cl,x,7.6%[46.1 µM],x,x
CCCNC(=O)C1CC(c2cccc(F)c2)=NO1 (stereo not given),4.5,x,x,0.8
CCNC(=O)CSc1nc2cc(OC)c(OC)cc2c(=O)n1CCC1=CCCCC1,33.4,x,x,-0.1
CC(C)CCNC(=O)CSc1nc2ccccc2nc1Cc1ccccc1,x,13.2%[46.1 µM],x,x
CCCN(CCC)CCNC(=O)CCC(=O)Nc1ccc2nc(N3CCOCC3)cc(C)c2c1,75.4*,15.6%,u,39.9*
CCC(=O)Oc1ccc(C(=O)Nc2ccc3c(c2)OCO3)cc1,107.5*,u,u,46.4*
Nc1nc(N2CCN(c3ccc(F)cc3)CC2)n[nH]1,-5.2,-6.3%,u,11.0
CC(=O)Nc1c(O)nc(SCC(=O)Nc2cccc(C)c2)[nH]c1=O,-12.0,18.7%,4.6%,-6.6
CN(C)c1ccc(/C=N/NC(=O)c2cnc3ccccc3c2)cc1,4.1,x,x,-0.1
CCN(CC)CCN(Cc1cc2cc3c(cc2[nH]c1=O)OCO3)C(=S)NC,x,6.9%[46.1 µM],2.0%[46.1 µM],-3.2
COc1ccc(NC(=O)NC2(C(=O)N3CCN4CCCC4C3)CCCCC2)cc1 (stereo not given),15.9,18.3%,24.2%[46.1 µM],-2.6
CN1C(N)=NC(=O)/C1=C\c1ccc(Br)cc1,40.6,x,x,13.3*
CC(C)C(NC(=O)c1ccccc1F)C(=O)OCC(=O)c1ccc(F)cc1 (stereo not given),93.7*,-3.1%,13.6%[46.1 µM],61.5*
SMILES,Shiga inhibitor,LASV entry inh,MARV entry inh,CHX counter
Oc1cccc(NC(=S)N=Nc2c(O)[nH]c3ccccc23)c1,62.1*,-25.7%,-6.9%[46.1 µM],42.1*
COc1ccc(NC(=O)NCc2ccc3c(c2)OCO3)cc1OC,16.5,2.8%,-7.3%,-1.9
COc1cc(OC)cc(N(C(=O)c2ccco2)C(C(=O)NC2CCCC2)c2ccc(N(C)C)cc2)c1 (stereo not given),-11.0,-27.1%,-25.5%,0.9
Cc1ccc(N2N=C(c3ccc(F)cc3)CC2c2ccco2)cc1 (stereo not given),46.2*,x,x,30.4*
CC(C)C1=NN(C(=O)c2ccccc2)C(O)(C(C)(C)C)C1 (stereo not given),20.9,11.7%,23.0%,29.0*
Cc1nn(Cc2noc(C(=O)NCc3ccccn3)n2)c(C)c1Br,-2.7,-3.4%[46.1 µM],-1.1%[46.1 µM],-13.1
O=C(OCc1cc(=O)n2c(n1)sc1ccccc12)c1cccc(O)c1,49.0*,u,u,23.3*
COc1ccc(C(NC(=O)c2cccnc2)c2cc(Cl)c3cccnc3c2O)cc1OC (stereo not given),-10.2,15.8µM*,7.08µM*,-2.1
Cc1ccccc1CCNC(=O)C1CCN(S(=O)(=O)c2ccc3c(ccn3C)c2)CC1,x,-17.8%[46.1 µM],x,x
Cc1nn(-c2ccc(C(=O)O)cc2)c(C)c1Oc1ccccc1O,-6.4,10.1%,-1.1%,-1.9
CC(C)(C)n1nnnc1C(c1cccc(C#N)c1)N1CCC(Cc2ccccc2)CC1 (stereo not given),9.0,u,u,-2.4
Cc1[nH]c2ccccc2c1/C=N/NC(=O)Nc1ccccc1,+,2.3%,u,27.8*
c1cc(CNc2ccc3c(c2)OCCO3)ccn1,83.4*,u,2.1%[46.1 µM],52.6*
CCCC1CCC(c2ccc(OCC)cc2)=CC1=O (stereo not given),34*,x,x,43*
CCOC(=O)c1cc(-c2ccc(C)cc2)n(CCC(=O)NCc2ccccc2)c1C,x,x,-22.1%[46.1 µM],x
Cn1c(CSCc2ccc(Cl)cc2)nnc1SCC(=O)Nc1nc2ccccc2s1,-13.5,-10.4%,-7.8%,-2.6
COc1ccc2[nH]c(=O)c(CN(CC3CCCO3)C(=O)Nc3ccc(F)cc3)cc2c1 (stereo not given),9.5,11.2µM*,u,-2.0
CN(CC(=O)Nc1nc2ccccc2s1)S(=O)(=O)c1ccccc1,61.0*,14.9%,u,29.0*
C=CCOC(=O)N[C@H](C(C(=O)OC)=C(C)NCc1ccccc1)c1ccc(Br)cc1,x,x,7.1%[14.2 µM],x
CCCc1cc(=O)oc2cc(O[C@@H]3O[C@H](CO)[C@@H](O)[C@H](O)[C@H]3O)ccc12,-15.0,x,-5.6%,-2.6
CN(C)/C=C/C(=O)c1cccc(Cl)c1,14.8,4.1%,5.1%,16.5*
CCN(CC)CCNC(=O)c1cc2c(=O)n(CC)c3ccccc3c2s1,7.6,3.4%[46.1 µM],-15.8%[46.1 µM],-4.4
Cc1nc2scc(-c3ccccc3)c2c(=O)n1N=C1C=CC(=O)C=C1,48.7*,-21.1%,u,25.1*
CC(=O)NC1=NC(=O)/C(=C/c2cc(C)n(-c3ccc(NC(C)=O)cc3)c2C)S1,42.9,-13.6%[46.1 µM],1.9%[46.1 µM],33.0*
CN(C)c1ccc(/C=N/NC(=O)C2CC2c2ccccc2)cc1 (stereo not given),6.2,x,x,10.6
SMILES,Shiga inhibitor,LASV entry inh,MARV entry inh,CHX counter
COc1ccc(-n2c(C)cc(/C=C3/SC(=S)N(C)C3=O)c2C)cc1,11.5,4.3%,u,8.8
CCNC(=S)N=Nc1c(O)[nH]c2ccc(C(C)C)cc12,0.0,3.55µM*,-23.3%,-3.9
O=C(N/N=C/c1cccs1)C(=O)N1CCCC1,48.1,1.2%,21.9%[46.1 µM],28.0*
O=C1c2ccccc2-c2cc3ccccc3cc21,x,-28.5%,-17.4%,x
O=C1/C(=C/c2ccccn2)SC(=S)N1c1cccc(O)c1,38.0*,x,x,36.4*
C/C(Cn1cnc([N+](=O)[O-])n1)=N\NC(=O)c1ccccc1O,39.3*,-3.4%,1.4%[46.1 µM],23.6*
COC(=O)c1c(C)[nH]c(C(=O)/C=C/c2ccc(C)cc2)c1C,24.9,x,x,1.5
CC(C)CC1c2[nH]c3ccccc3c2CCN1C(=O)c1cnccn1 (stereo not given),75.7*,u,2.82µM*,51.3*
O=c1[nH]c(=S)n(C2CC2)c(O)c1/C=N/Nc1ccccc1,64.7*,u,27.7%,24.1*
CNc1nnc(-c2cccc(N(C)C)c2)s1,121.6*,u,4.8%,45.5*
O=C(CN(C(=O)CNC(=O)c1ccco1)c1cccc(F)c1)NC1CCCCC1,2.3,19.2%[46.1 µM],u,-8.5
Oc1cccc(/C=N/Nc2nn3cnnc3c3ccccc23)c1,24.4,x,x,-1.6
O=C(O)c1nc(-c2ccccc2)n(-c2cccc(C(F)(F)F)c2)n1,39.5,u,26.8%[46.1 µM],9.1
CC(=O)N1N=C(c2ccc(C)cc2)CC1c1ccc2c(c1)OCO2 (stereo not given),52.2*,-26.4%,u,45.1*
COc1ccccc1-c1ccc(NC2CCCCC2)nn1,72.3*,25.1%,u,30.8*
